Our source for the growth inhibition values is PubChem BioAssay (NCI).

Test [1] can be described thus: NCI Yeast Anticancer Drug Screen. Data for the rad50 strain (AID 155).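 Further: 0% = growth of vehicle-only cultures of the same strain.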 The settings on record: S. cerevisiae rad50 strain growth inhibition; at 50.0 µM; active compounds read high. In a few lines:
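Compounds were tested on a yeast strain with an engineered DNA damage repair alteration; the reported value is growth inhibition normalised to vehicle treatment.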

Test [2] can be described thus: NCI Yeast Anticancer Drug Screen. Data for the mec2-1 strain (AID 157). The note with it: S. cerevisiae mec2-1 strain, at 50.0 µM, active compounds read high. In a few lines: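 Cells of the genetically defined mec2-1 yeast strain are incubated with test compound. Inhibition of growth is calculated against vehicle-treated controls.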
A short description of test [3]: NCI Yeast Anticancer Drug Screen. Data for the sgs1 mgt1 strain (AID 161).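 Further: 0% = growth of cultures given vehicle only.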 The settings on record: S. cerevisiae sgs1 mgt1 strain, at 50.0 µM, active compounds read high. The method, boiled down: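 Inhibition of yeast growth, normalised to vehicle-treated controls, is reported for a strain bearing genetic alterations in DNA damage repair.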
Test [4] in a line: NCI Yeast Anticancer Drug Screen. Data for the cln2 rad14 strain (AID 165).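 Further: 0% = growth equal to vehicle treated cultures.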 The note with it: S. cerevisiae cln2 rad14 strain, at 50.0 µM, active compounds read high. In a few lines:
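The screen exposed genetically defined yeast (cln2 rad14) to test compounds and scored growth inhibition relative to vehicle-treated controls.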

A short description of test [5]: NCI Yeast Anticancer Drug Screen. Data for the bub3 strain (AID 167). The settings on record: S. cerevisiae bub3 mutant strain, at 50.0 µM, active compounds read high. In a few lines:
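Growth of a checkpoint-deficient yeast mutant is measured after compound exposure. Values represent inhibition relative to vehicle.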

A short description of test [6]: NCI Yeast Anticancer Drug Screen. Data for the mlh1 rad18 strain (AID 175). The settings on record: S. cerevisiae mlh1 rad18 strain growth inhibition; at 50.0 µM; active compounds read high. The method, boiled down: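 Compound-treated yeast growth, normalised to vehicle controls. Strain bears defined DNA repair mutations.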

About 79,000 compounds went through this panel and 15% of them were active in at least one assay; those are over-represented in the sample as a whole. A number with no mark means an inactive call. Calls of active or inactive are those of the source. No stated cut-off is given here; in the data, active means growth inhibition above about 70%; inactive means the rest.

As for `O=C1CCCc2[nH]c3ccc(Cl)cc3c21`, the growth inhibition was -1.9% in test [1]; 0.3% in test [2]; -10.9% in test [3]; -21.9% in test [4]; -14.2% in test [5]; 12.9% in test [6].
On to `CCCCCCC(=O)c1ccc2ccccc2c1O`, for which the growth inhibition in test [1] is 1.6%; in test [2], -14.8%; in test [3], 0.55%; in test [4], -23.9%; in test [5], 8.8%; in test [6], -2.55%.
As for `O=C1C[CH]([Ge](=[O])[O][Ge](=[O])[CH]2CC(=O)NC(=O)N2)NC(=O)N1` (stereo not given), the growth inhibition was 43.9% in test [1]; 18.2% in test [2]; 25.1% in test [3]; 16.6% in test [4]; -5.3% in test [5]; 22.1% in test [6].
Consider `Cc1[nH]c(C)c2ccc(=O)ccc12`, for which the growth inhibition was -51.4% in test [1]; -8.35% in test [2]; -16.6% in test [3]; -58.2% in test [4]; -2% in test [5]; -7.65% in test [6].
On to `O=C(NC(=O)c1ccc(Cl)c(Cl)c1)Nc1ccc(Cl)cc1`, for which the growth inhibition in test [1] was -1.45%; in test [2], -13.8%; in test [3], -6.35%; in test [4], -32.6%; in test [5], 11.2%; in test [6], 8%.
`COC(=O)C1CCCN1C(=O)C(C)=O` (stereo not given): the growth inhibition was 16.9% in test [1]; 10.4% in test [2]; -4.85% in test [3]; -40.5% in test [4]; 5.4% in test [5]; -5.45% in test [6].
In the case of `N#Cc1cc(F)c(N)c(F)c1`, the growth inhibition in test [1] is -2.25%; in test [2], 7.95%; in test [3] it was 2.2%; in test [4], 9.95%; in test [5], -0.35%; in test [6], 3.8%.
Consider `O=C(Cc1ccccc1)NN(Cc1ccccc1)Cc1ccccc1`, for which the growth inhibition in test [1] is -14.8%; in test [2], -0.85%; in test [3], -2.95%; in test [4] it was -10.8%; in test [5], 23.9%; in test [6], 0.5%.
For the compound `Cc1ccc(N=C=C(c2ccc(Cl)cc2)c2ccc(Cl)cc2)cc1`, the growth inhibition in test [1] was 73.2% (active); in test [2], 64.4%; in test [3], 70.8% (active); in test [4], 60.2%; in test [5], 59.6%; in test [6], 77.2% (active).
Regarding `C(=C(c1ccccc1)c1ccccc1)=C(c1ccccc1)c1ccccc1`, the growth inhibition in test [1] was 30.8%; in test [2] it was 12.9%; in test [3], 24.6%; in test [4], -15.4%; in test [5] it was 4.95%; in test [6], 32%.
As for `CN(C)C=Nc1cc2c3c(c1)CCCN3CCC2`, the growth inhibition in test [1] was 10.8%; in test [2], -0.5%; in test [3], 13.3%; in test [4], 11.8%; in test [5], -2.6%; in test [6] it was 31.4%.
As to `Nc1ccc2ccccc2c1Cl`, the growth inhibition is -9.05% in test [1]; -38.5% in test [2]; -11.4% in test [3]; 6% in test [4]; -44.4% in test [5]; -11.3% in test [6].
On to `O=C(CCN(CCC(=O)c1ccccc1)CCC(=O)c1ccccc1)c1ccccc1`, for which the growth inhibition is 22.2% in test [1]; 11.8% in test [2]; -5.05% in test [3]; -31.3% in test [4]; 0.9% in test [5]; 26.9% in test [6].
Consider `[Cl][Tb]([Cl])[Cl]`, for which the growth inhibition was 16.4% in test [1]; 8% in test [2]; 31.8% in test [3]; 40.1% in test [4]; 37.2% in test [5]; 29% in test [6].
Take `C=CCOCn1ccc(=O)[nH]c1=O`: the growth inhibition was 4.35% in test [1]; -3.05% in test [2]; 5.85% in test [3]; 3% in test [4]; 3.2% in test [5]; -3.05% in test [6].
In the case of `O=C(SCCN1CCCC1)C(O)(c1ccccc1)C1CCCC1` (stereo not given), the growth inhibition in test [1] is 14.8%; in test [2], -6%; in test [3] it was -5.3%; in test [4], -7.95%; in test [5] it was -2.35%; in test [6], 11.7%.
Take `CCCCCCCCCCCl`: the growth inhibition was 13.2% in test [1]; 5.85% in test [2]; 28.5% in test [3]; 21.8% in test [4]; 17.6% in test [5]; 25% in test [6].
Turning to `CCOC(=O)Nc1ccc(Cl)cc1Cl`, the growth inhibition in test [1] is -16.3%; in test [2], -8.2%; in test [3], -4.7%; in test [4], -16.7%; in test [5], -8.75%; in test [6], 1.15%.
In the case of `CC(OC(C(O)C=O)C(O)C(O)CO)C(=O)N[C@@H](C)C(=O)O` (stereo not given in full), the growth inhibition in test [1] was 6.1%; in test [2] it was -8.55%; in test [3], -0.75%; in test [4], -2.45%; in test [5], -9.2%; in test [6], 25.8%.
Consider `O=C(CSc1cc(Cl)c(Cl)cc1Cl)Nc1cccc(Cl)c1`, for which the growth inhibition in test [1] was -7.9%; in test [2], -6.9%; in test [3], 6.3%; in test [4] it was -12.6%; in test [5] it was -2.85%; in test [6], 3.5%.
